LmPK inh: inhibitors of Leishmania mexicana pyruvate kinase; Q27686; purified LmPK, Kinase-Glo ATP luminescence, 1 h; Potency, µM (titrated, usually from 57.5 µM), inactives show at the highest dose activity change, negative = inhibition, most hits filed as inhibitors; 290,000 tested, 0.37% active; note: potency is the fitted concentration of half-maximal effect; % is set by controls: 0 for no effect and ±100 for the full control effect
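qHTS format; LmPK 0.1 nM; substrates PEP 0.5 mM and ADP 0.1 mM. One-hour room-temperature incubation, then coupled luciferase luminescence; 0.5 nM enzyme wells mark activation.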
FBPA Giardia inh: inhibitors of Giardia lamblia fructose-1,6-bisphosphate aldolase. purified Giardia FBPA. A8B2U2. Potency, µM (titrated, usually from 59.6 µM), inactives show at the highest dose activity, negative = inhibition, hits mostly inhibitors. AID 2451. 290,000 tested, 0.71% active; note: potency is the fitted concentration of half-maximal effect; % is set by controls: 0 for no effect and ±100 for the full control effect; nearly all actives have a fitted effect of over 55% in size
Target sequence (A8B2U2 whole entry, looked up): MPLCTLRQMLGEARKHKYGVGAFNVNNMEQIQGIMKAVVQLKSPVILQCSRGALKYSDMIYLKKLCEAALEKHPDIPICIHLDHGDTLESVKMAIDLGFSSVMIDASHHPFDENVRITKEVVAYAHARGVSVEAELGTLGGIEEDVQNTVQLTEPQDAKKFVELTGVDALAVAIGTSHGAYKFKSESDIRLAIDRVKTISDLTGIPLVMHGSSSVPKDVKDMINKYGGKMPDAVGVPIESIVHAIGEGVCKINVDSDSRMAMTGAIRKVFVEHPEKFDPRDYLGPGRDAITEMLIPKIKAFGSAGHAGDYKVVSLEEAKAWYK
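Giardia FBPA (40 nM reagent) was preincubated 10 min at RT with compound (up to 57.5 uM final), then substrate plus GAPDH/TPI/NAD/arsenate coupling system with diaphorase/resazurin was added; resorufin fluorescence (525/598 nm) was read after 20 min.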
NS1 function inh: blocks influenza NS1 protein function; 270,000 tested, 0.4% active; Potency, µM (titrated, usually from 46.1 µM), without a hit: at the highest dose activity, positive = more growth; calls by dose curve; note: potency is the fitted concentration of half-maximal effect; actives are rising curves; nearly all actives have a fitted effect of over 50% in size
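Read-out: OD600 growth recovery of NS1-expressing budding yeast. Cells grown overnight at 30C in -URA glucose medium, washed, resuspended and diluted 1:100 in 2% galactose assay medium, pH 6.0. Same strain lacking NS1 served as positive control.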
CHX counter: affects cycloheximide protein synthesis inhibition readout, counter-screen | AID 2314 | cell reporter, cycloheximide protein synthesis inhibition counterscreen | 300,000 tested, 12% active | max response, %; in the data active = max response mostly above about 13%, no sharp cut-off; inactive = mostly below about 14%; note: read at 38.3 µM for the half of the compounds with a filed dose; 0% is about no effect
Shiga inhibitor: inhibitors of Shiga toxin in Vero cells | inhibition, % at 38.7 µM | AID 2315 | Vero cells, Shiga toxin protein synthesis inhibition reporter | 290,000 tested, 9.2% active; in the data active = inhibition mostly above about 28%, no sharp cut-off; inactive = mostly below about 43%; note: 0% is about no effect
Active calls of the source: *; ? = inconclusive; . = not tested or not shown; [ ] = dose if it differs, or a comment. Only some compounds are listed: those with a hit (about 14% of all), similar ones and a draw of the others. Unless noted, calls come from the whole dose curve; as a rule, active = well fitted curve in the direction sought with a large enough effect; inconclusive = small, poorly fitted or top-dose-only effect, or another doubt; inactive = no such curve, though single readings can be large; an effect the other way counts as inactive or inconclusive.

SMILES	LmPK inh	FBPA Giardia inh	NS1 function inh	CHX counter	Shiga inhibitor
COc1cccc2cc(-c3ccnc(N)n3)oc12	-6%	0%	7%	33*	107*
COc1ccc(OC)c(CNc2ccc3c(c2)CCC3)c1	-1%	?	11%	43*	66*
CCCCC/C=C\C/C=C\CCCCCCCC(=O)NCCCC(=O)O	.	7%	.	.	.
CC[C@@H](c1ccccc1)n1c(=O)n2n(c1=O)[C@H]1[C@H](O)[C@H]3O[C@@H]3/C(=N/OC[C@@H](O)COCc3ccco3)[C@@H]1CC2	.	2%[12.9 µM]	.	.	.
CCN(Cc1ccccc1)C(=O)Cn1c(=O)n(CCC(=O)N2CCCCC2)c(=O)c2sccc21	2%	4%	9%	-2	-12
Cc1[nH][nH]c(=O)c1C(c1ccc(Br)cc1)c1c(C)[nH][nH]c1=O	1%	-23%	3%	-2	-6
O=C(NC(=S)Nc1cccnc1Cl)c1ccco1	-22%	-17%	.	21*	55*
COc1ccc(-c2cn3cc(C(F)(F)F)cc(Cl)c3n2)cc1	-1%	-27%	-7%	56*	80*
O=S(=O)(O)c1cc(N=[N+]([O-])c2cc(S(=O)(=O)O)c3ccccc3c2)cc2ccccc12	.	.	-3%	.	.
CC(C)Cc1nnc(NC(=O)c2ccc([N+](=O)[O-])cc2)s1	1%	-1%	9%	17*	23
Cc1ccc(OCC(=O)Nc2nnc(SCc3cc(=O)n4cccc(C)c4n3)s2)cc1	.	.	.	-5	-6
COc1ccc(N=C(NN)c2ccc3ccccc3n2)cc1	3%	-27%	13%	17	20
O=C(CCN1C(=O)c2ccccc2C1=O)Nc1ccccc1C(F)(F)F	-9%	6%	0%	-3	3
COc1ccc(C(=O)CC(SCC(NC(C)=O)C(=O)O)c2ccc(Cl)cc2)cc1OC (stereo unspecified)	1%	-15%	0%	-2	30
COc1ccc(CCCC(=O)NCC(=O)N/N=C/c2cc(Cl)ccc2OC)cc1	4%	-20%	-3%	-2	6
N#Cc1cc2c(nc1SCC(=O)N1CCCCC1)CCCCC2	15%	-3%	-33%	61*	100*
Cc1nnc(NC(=O)C2CCN(C(=O)c3ccco3)CC2)s1	-4%	-1%	-7%	-2	-11
CNC(=S)Nc1cccc([N+](=O)[O-])c1	8%	1%	.	-1	-3
Cc1cc(N/N=C/c2ccccc2Cl)nc(NCc2ccccc2)n1	-7%	0%	-25%	28*	24
CC(C)(C)CC(C)(C)c1ccc(O)c(C[N+](C)(C)[O-])c1	.	.	-3%	.	.
CCOC(=O)c1c(C)[nH]c2cc(Br)c(O)cc12	3%	-14%	-30%	38*	65*
O=C(COC(=O)CCC(=O)c1ccc(F)cc1)Nc1ccccc1	6%	0%	-1%	-4	3
Cc1nc(C#N)c(N/N=C/c2cccc(Cl)c2)o1	-3%	-12%	-39%	36*	54*
CC(C)(C)C(=O)N1CCN(c2nc3ccccc3s2)CC1	0%	1%	-2%	57*	76*
CN1CCC(=NNC(=O)CN(c2ccccc2)S(=O)(=O)c2ccccc2)CC1	-5%	.	?	-2	-30
SMILES	LmPK inh	FBPA Giardia inh	NS1 function inh	CHX counter	Shiga inhibitor
O=C(O)C[SH+]CC(=O)O.O=C(O)C[SH+]CC(=O)O.[Cu]	.	.	-3%	.	.
Oc1c(C=C2N=c3ccccc3=N2)sc(=S)n1C1CCCC1	3%	5%	13%	19*	25
Cc1cccc(Cn2c(=O)n(CCCC(=O)NCc3ccco3)c(=O)c3ccccc32)c1	1%	-1%	12%	-2	-15
O=C(c1ccc2c(c1)OCCCO2)c1cccs1	?	1%	-60%	31*	44*
Nc1ccc(C23CC4CC(CC(CO)(C4)C2)C3)cc1	1%	1%	?	19*	12
O=C(O)c1ccc(NC(=O)c2cn(-c3ccccc3)nc2-c2ccccc2)cc1	1%	1%	-2%	21*	56*
OCC(O)C(O)[C@H](O[C@H]1OC(CO)C(O)C(O)C1O)[C@H](O)CO (stereo partly specified)	.	4%	.	.	.
CCc1cccc(C)c1NS(=O)(=O)Cc1ccccc1	9%	4%	10%	-2	-9
O=C(N/N=C1/C[C@@H](O)[C@@H](O)[C@@H]2[C@H]3C(=O)N(c4ccc(F)cc4F)C(=O)[C@@H]3CC[C@@H]12)OCc1ccccc1	.	1%[12.9 µM]	.	.	.
NC(N)=NCCC[C@@H](N)C(=O)NCC(=O)N[C@@H](CC(=O)O)C(=O)N[C@@H](Cc1c[nH]c2ccccc12)C(=O)O	.	15%	.	-7	-14
CC(C)c1ccc(NC(=O)Cc2ccc(NC3=NC4CS(=O)(=O)CC4S3)cc2)cc1 (stereo unspecified)	2%	?	9%	-2	-2
CCOC(=O)C1CCN(C(=S)NC(=O)c2cccs2)CC1	-1%	?	0%	29*	47
O=C(N/N=C/c1ccccc1)NC1CCCCC1	-1%	13%	-10%	31*	46
Cc1c(C(=O)N2CCOCC2)c(S(=O)(=O)Nc2ccc(C(C)C)cc2)c(C)n1C	6%	-5%	-7%	-4	-3
N#Cc1ccsc1NC(=O)c1cccc([N+](=O)[O-])c1	-2%	-12%	.	23*	52*
Cc1cccc(Nc2ccc([N+](=O)[O-])cn2)c1	7%	3%	-37%	25*	63*
Cc1ccc(NC(=O)N(Cc2ccco2)C(C)c2ccco2)cc1C (stereo unspecified)	2%	1%	-61%	10*	-14
CCc1ccc2c(CN(C)Cc3ccccc3OC)cc(=O)oc2c1	-5%	?	-8%	19*	56
NC(=O)c1ccc(NC(=O)CNCc2ccccc2Cl)cc1	-1%	0%	4%	14*	49*
CCn1nnc(NC(=O)c2cccnc2Cl)n1	-7%	1%	5%	-2	-8
CC(C)c1nnc(NC(=O)C2CCN(C(=O)c3ccco3)CC2)s1	-5%	8%	1%	21*	40*
CC(C)OC(=O)c1ccc(OC(=O)c2cccnc2)cc1	3%	2%	-10%	12*	13
CC(=O)NC(=S)Nc1sc2c(c1C#N)CCCCC2	-24%	-27%	19%	30*	84*
O=C(CN(Cc1ccccc1)S(=O)(=O)c1ccc2c(c1)OCCO2)N/N=C/c1ccc(F)cc1	0%	-1%	24%	-2	-8
Cc1cc(C)n2nc(C(=O)Nc3ccc4c(c3)OCO4)nc2n1	-14%	-26%	?	32*	61*
O=C(NC(=S)Nc1ccc([N+](=O)[O-])cc1O)C1CCCCC1	-2%	.	?	16	10
O=C(NC(=S)Nc1ccc(CN2CCOCC2)cc1)c1cccc([N+](=O)[O-])c1	-1%	4%	14%	5	7
C/C(=N\NC(=O)OC(C)(C)C)c1ccccc1Br	-13%	2%	3%	59*	63*
COc1ccc(CNC(=O)C(=O)NCC2OCCN2S(=O)(=O)c2ccc(C)cc2)cc1 (stereo unspecified)	6%	-1%	17%	-1	11
CC1CCCCN1Cc1c(O)ccc2c(=O)c(-c3ccc(Cl)cc3)coc12 (stereo unspecified)	2%	-3%	1%	30*	49
